Data from ChEMBL document CHEMBL4513216, “Probing the Open Global Health Chemical Diversity Library for Multistage-Active Starting Points for Next-Generation Antimalarials” (ACS Infect Dis, 2020).
The whole screen tested about 68,000 compounds, of which about 2,700 (4%) showed an effect of 50% or more. This excerpt belongs to a sample that is enriched for strong results.

Each compound was assayed on Plasmodium berghei (assay: Screen against P. berghei liver stage (PbLuc), transformed with Luciferase, at 2uM). Conditions: tested at 2 uM.
Assay type: functional, HepG2

Row | SMILES | INHIBITION
1 | CNC(=O)Cc1ccc(NC(=O)NCC(C)c2ncc(C)s2)cc1 (centres undefined) | 50.59%
2 | O=S(=O)(Cc1cccc(Cl)c1)CC(O)Cn1cccn1 (centres undefined) | -17.17%
3 | O=C(C1CC(c2ccccc2)=NO1)N1CCCCc2ccccc21 (centres undefined) | 24.84%
4 | Cc1nn(C)cc1CNCc1ccc(N(C)C)cc1 | 8.09%
5 | Cc1cccc(CN2CCc3[nH]nc(C(=O)N4CCNC(=O)C4)c3C2)n1 | 25.04%
6 | O=C1NCC2(CCCN(C(=O)c3ccc4c(c3)CCCO4)CC2)O1 (centres undefined) | 26.74%
7 | Cc1oc(-c2ccsc2)nc1CC(=O)NCC(=O)Nc1cn[nH]c1 | 11.01%
8 | CCS(=O)(=O)NCC1OCCc2cn(CC3CCOCC3)nc21 (centres undefined) | 62.4%
9 | CS(=O)(=O)NCCNc1ncnc2cccc(F)c12 | 17.73%
10 | CC(C)c1noc(CCC(=O)NC(C)c2nnc3n2CCC3)n1 (centres undefined) | 45.48%
11 | Cn1c(N)nnc1SCC1OCCc2ccccc21 (centres undefined) | 18.52%
12 | CN(Cc1cnn(C)c1)C1CCCN(Cc2noc(C3CC3)n2)C1 (centres undefined) | 22.75%
13 | CCOC(=O)N1CCC(Oc2ccc(C(F)(F)F)cn2)CC1 | 30.98%
14 | Cc1cc(=O)[nH]cc1C(=O)N1Cc2ccccc2N(C)CC1C (centres undefined) | 47.59%
15 | CN(CCc1ccccn1)C(=O)c1cnn(-c2ccccc2F)c1N | 4%
16 | O=C(O)c1cc(C2CC2)nc2c(Cl)cnn12 | 0.89%
17 | CC(C)N(C)Cc1nnc2n1CCN(Cc1ccncc1)CC2 | -2.32%
18 | O=C1CC(NS(=O)(=O)N2CCOCC2)CN1Cc1ccc(F)cc1 (centres undefined) | 57.75%
19 | CCOC(=O)N1CCN(c2nc(N)c3ccccc3n2)CC1 | -12.08%
20 | Cc1nn(-c2ccccc2)c(C)c1CNC(=O)NC1CC(=O)N(C)C1 (centres undefined) | 62.39%
21 | CC(C)(C)Oc1ccccc1CNC(=O)C1CCCOC1 (centres undefined) | 52.98%
22 | Cn1cc(N2C(=O)CC[C@@H]3[C@H]2CCN3CC2CCOCC2)cn1 | 50.17%
23 | COc1cccc(C(=O)C2CCCN(c3cc(C#N)ccn3)C2)c1 (centres undefined) | -45.86%
24 | CCCn1nccc1NC(=O)CN1CCc2c(nc(C3CC3)n2C)C1 | 49.6%
25 | O=C(NC[C@]1(O)CCN(Cc2ccsc2)C[C@H]1O)c1c[nH]cn1 | 69.45%
26 | CC(C)S(=O)(=O)N1CCCC(c2nccn2Cc2cccnc2)C1 (centres undefined) | -7.66%
27 | Cc1cc(C)n2ncc(CN3CCC(Cn4cc(CO)nn4)CC3)c2n1 | 64.9%

Row | SMILES | INHIBITION
28 | CCc1noc(C(C)N2CCN(C)CC2)n1 (centres undefined) | 9.83%
29 | CCc1nc(CC2CN(c3ncnc4nc(C)cc(C)c34)CCO2)no1 (centres undefined) | 5.1%
30 | O=C(NC1CC1)C1CN(Cc2ccc3c(c2)OCCO3)CCN1 (centres undefined) | 54.73%
31 | CC(C)NC(=O)C1CCc2nnc(CNC(=O)c3ccc(Cl)cc3Cl)n21 (centres undefined) | 5.75%
32 | Cc1ccc2nc(C3CCN(CC4CC4)CC3)nn2c1 | 28.95%
33 | Cc1ccc2c(c1)SCC(=O)N2CC(=O)N1CCCC1c1cc(C)no1 (centres undefined) | 28.73%
34 | CC(=O)N(Cc1ncc(C)o1)C1CCN(CCc2cccs2)C1 (centres undefined) | 64.16%
35 | CN(C)c1cc(C2CCCN(S(=O)(=O)C3CCCC3)C2)ccn1 (centres undefined) | 29.89%
36 | N#CCCN(c1ccc(F)cc1)S(=O)(=O)CC1CCCCO1 (centres undefined) | -7.39%
37 | CN(C)CC(=O)N1CCCC2(CCC(=O)N(CCc3c[nH]cn3)C2)C1 (centres undefined) | 38.93%
38 | Cc1nc(CNc2ncc(Br)cn2)n[nH]1 | 33.78%
39 | Cc1ccc(CN2CC[C@H]3O[C@@H](C(=O)N4CCCO4)CC[C@H]32)s1 | -25.79%
40 | COc1ccc2c(c1)CC(NCCCn1cc(C)cn1)CC2 (centres undefined) | -0.75%
41 | CNC(=O)COC1COC2(CCN(Cc3cccnc3)CC2)C1 (centres undefined) | 28.88%
42 | O=C([C@@H]1CCO[C@@H]2CCN(Cc3cccs3)C[C@H]21)N1CCCCO1 | 27.44%
43 | O=C(NCc1cnn2cccnc12)C1CC2(CCNCC2)CN1 (centres undefined) | -1.33%
44 | CN(CCCOc1ccccc1)Cc1nc2c(cnn2C)c(=O)[nH]1 | -31.57%
45 | COc1cc(N2C[C@@H]3COC[C@]3(COc3ccc(C#N)cn3)C2)ncn1 | -15.95%
46 | CC(C)NC(=O)N1CCOC2(CCCN(c3cccc(C#N)c3)C2)C1 (centres undefined) | 24.82%
47 | CC(C)COc1cncc(NCCc2nnc3ccccn23)n1 | 39.02%
48 | Cc1cc(C(=O)N2CCC3(C2)CN(c2ccsc2)C(=O)CN3C)[nH]n1 (centres undefined) | 13.04%
49 | Cn1ccnc1CN1CCc2ncnc(N3CCCC(C#N)C3)c2CC1 (centres undefined) | 23.64%
50 | CC(C)NC(=O)CNC(C)c1c(F)cccc1Cl (centres undefined) | 5.34%
51 | CC(=O)c1ccc(CNC(=O)c2cc(C#N)cn2C)nc1C | -2.44%
52 | COCc1ncn2c1CN(C(=O)c1cccc3cccnc13)CC2 | 29.3%
53 | O=C(c1c[nH]c(=O)[nH]c1=O)N1CCCC(c2cnccn2)C1 (centres undefined) | -15.93%
54 | CCOC(=O)CNC(=O)Cn1c(-c2ccoc2)nc(C)c1C | -19.53%
